Bioassay records deposited in PubChem by National Center for Advancing Translational Sciences (NCATS).
Shown are actives, neighbours in structure and some others; about 7.6% of the full set was active somewhere.
RORg inh = ROR gamma (mouse) transcription inhibition; P51450; Drosophila S2 Gal4-RORgamma UAS-luciferase reporter, 20 h; actives 5.4% (n = 310,000); Potency, µM (series often up to 53.6 µM), for inactives: top-dose activity change, negative = inhibition, usual class: inhibitors; note: potency is the fitted concentration of half-maximal effect; % is set by controls: 0 for no effect and ±100 for the full control effect; nearly all actives have a fitted effect of over 60% in size
Target sequence (P51450 whole entry, looked up, the tested form may be a part): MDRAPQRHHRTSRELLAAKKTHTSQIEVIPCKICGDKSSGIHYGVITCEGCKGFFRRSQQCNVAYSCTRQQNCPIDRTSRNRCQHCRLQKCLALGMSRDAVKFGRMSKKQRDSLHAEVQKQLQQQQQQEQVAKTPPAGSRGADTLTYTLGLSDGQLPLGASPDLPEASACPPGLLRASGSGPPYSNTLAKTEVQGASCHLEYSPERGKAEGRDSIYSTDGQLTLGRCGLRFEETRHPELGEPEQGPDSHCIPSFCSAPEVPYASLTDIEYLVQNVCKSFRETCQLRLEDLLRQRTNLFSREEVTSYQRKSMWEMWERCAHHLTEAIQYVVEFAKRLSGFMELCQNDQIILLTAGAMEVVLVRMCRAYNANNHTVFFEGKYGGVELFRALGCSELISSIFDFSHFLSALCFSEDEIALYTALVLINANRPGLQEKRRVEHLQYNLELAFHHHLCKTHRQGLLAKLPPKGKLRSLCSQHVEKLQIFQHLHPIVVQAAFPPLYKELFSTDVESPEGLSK
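Stably transfected Drosophila Schneider cells are the test system, with ROR gamma fused to Gal4 and luciferase under UAS control; luminescence is read after 20 hr of 700 uM copper sulfate induction at ambient temperature.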
BRCA1 expr act = increases BRCA1 expression; MCF7-BRCA1-FFLuc reporter, luminescence, 48 h; response scale: scaled: vehicle 0%, 10 µM genistein 100%; Potency, µM (titrated, usually from 46.1 µM), for inactives: top-dose activation, hits mostly activators; actives 1.1% (n = 380,000); AID 624202; note: potency is the fitted concentration of half-maximal effect; nearly all actives have a fitted effect of over 80% in size
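Activators of BRCA1 expression were detected as increased firefly luciferase luminescence in engineered MCF7 cells after 48 h compound incubation. Signals were scaled to genistein 10 microM as full activation.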
Giardia kill = kills Giardia lamblia | activity change, % at 7.66 µM, hits read low | AID 540267 | actives 0.15% (n = 340,000) | Giardia lamblia trophozoite viability; in the data active = activity change below about -80%; inconclusive = between about -30% and that limit;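 note: parasites exposed to compound for two days anaerobically before the ATP read; % is set by controls: 0 for no effect and ±100 for the full control effect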
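Giardia lamblia trophozoites (100 cells/well) were incubated with compounds for 48 h at 37 deg C under anaerobic conditions. Viability was read as ATP content by one-step luminescence after 15-30 min at room temperature.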
p53 reactivator = mutant p53 re-activation in reporter cells. AID 504706. actives 0.063% (n = 320,000). Potency, µM (highest dose often 92.2 µM), without a hit: at the top dose activity change, positive = activation, actives largely listed as activators. H1299 p53-A138V BP100-luciferase reporter, luminescence, 24 h; note: potency is the fitted concentration of half-maximal effect; % of control where 0% means no effect; nearly all actives have a fitted effect of over 45% in size
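p53-null H1299 cells stably carrying temperature-sensitive p53-A138V and a BP100-luciferase reporter were pinned with compounds (4-point, 1:5 series) and held 24 hrs at 37 deg C. Luminescence was read 10 min after detection reagent.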
ELG1 DNA repair = ELG1-dependent DNA repair inhibition | Potency, µM (top dose mostly 46.1 µM), for the others: top-dose activity change, negative = inhibition, hits mostly inhibitors | actives 2.3% (n = 330,000) | HEK293T ELG1-luciferase reporter, luminescence, 16 h; DNA damage induced by 5-fluorouridine; note: potency is the fitted concentration of half-maximal effect; % is set by controls: 0 for no effect and ±100 for the full control effect; nearly all actives have a fitted effect of over 55% in size
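Quantitative HTS, concentration-response format. 2,000 cells/well co-treated with 5-fluorouridine and compound, 16 hr in 5% CO2 at 37 °C; ONE-Glo luminescence read after 30 min.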
VP16 counter = counter-screen for ROR gamma inhibitors: Gal4-VP16 reporter | Drosophila S2 Gal4-VP16 UAS-luciferase, luminescence, 20 h | Potency, µM (highest dose often 53.6 µM), without a hit: top-dose activity, negative = inhibition, most hits filed as inhibitors | actives 3.5% (n = 310,000);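 note: Gal4-VP16 expression switched on by copper sulfate through the metallothionein promoter; potency is the fitted concentration of half-maximal effect; % is set by controls: 0 for no effect and ±100 for the full control effect; nearly all actives have a fitted effect of over 50% in size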
* marks the source's active call; other numbers are inactive results; ? = inconclusive; . = not tested or not shown; [ ] = another dose, or the depositor's remark. Unless noted, calls come from the whole dose curve; as a rule, active = well fitted curve in the direction sought with a large enough effect; inconclusive = small, poorly fitted or top-dose-only effect, or another doubt; inactive = no such curve, though single readings can be large; an effect the other way counts as inactive or inconclusive.

SMILES	RORg inh	BRCA1 expr act	Giardia kill	p53 reactivator	ELG1 DNA repair	VP16 counter
CCCS(=O)(=O)NC(=O)C1(C)CCCN(C(=O)c2cc3ccccc3s2)C1 (stereo not given)	.	0%	.	.	.	.
CCC(C)c1ccc(NC(=S)N2CCN(c3ccccn3)CC2)cc1 (stereo not given)	?	-32%	-7	17%	-7%	13µM*
CCOCCN1CCN(c2c3c(nc4cc(-c5ccc(F)cc5)nn24)CCC3)CC1	-10%	5%	28	3%	?	-5%
CN(C)c1ccc(N/C=C/C(=O)c2ccc(F)cc2)cc1	10µM*	-33%	11	?	?	?
COC(=O)c1ccc2nc(NC(=O)C3CC3)sc2c1	8.9µM*	-37%	-5	?	?	?
COc1cc(/C=C2\SC(=O)NC2=O)ccc1Oc1ccc([N+](=O)[O-])cn1	?	0%	-2	3%	21µM*	?
CCCn1c2ccccc2c2cnn(CC(=O)NCCCN3CCCC(C)C3)c(=O)c21 (stereo not given)	-31%	-15%	-10	4%	-2%	21%
Cn1cccc1/C=C1\SC(=Nc2ccc(O)cc2)NC1=O	2%	-6%	-1	?	?	7%
C#CCN1C(=O)S/C(=C/c2cc(C)n(CC)c2C)C1=O	12%	?	-4	?	?	-6%
O=C(N/N=C/C=C\c1ccccc1[N+](=O)[O-])c1cc(-c2ccc3ccccc3c2)n[nH]1	3.2µM*	-36%	-18	-8%	15%	4.5µM*
C[C@H](NC(=O)c1nc[nH]c1C(=O)NC1CCN(C(=O)OC(C)(C)C)CC1)C(=O)OC(C)(C)C	?	6%	6	1%	0%	11µM*
COc1ccc(CCNC(=O)c2sc3nc4n(c(=O)c3c2C)CCC4)cc1	.	12%	13	-4%	?	.
C=CC[C@@H](CC(=O)N(CCO)Cc1ccccc1)C(=O)N[C@@H](COC(=O)[C@@H](CC=C)Cc1ccc(F)cc1)Cc1c[nH]c2ccccc12	.	-44%	9	6%	18µM*	.
COc1ccc(NC(=S)N2CCc3ccccc3C2)cc1OC	11µM*	25%	-19	-2%	-3%	-6%
COc1ccc(C(CC(=O)N2CCOCC2)c2c(OC)cc(OC)c3c(-c4ccccc4)cc(=O)oc23)cc1 (stereo not given)	34%	-3%	?	-5%	2%	-23%
C/C(=N\NC(=S)Nc1cccc(C)c1)c1cc2ccccc2o1	2.5µM*	-49%	-20	26%	0%	?
Cc1c([N+](=O)[O-])c2ccc(O)cc2n1-c1ccccc1	0%	-55%	2	-8%	4.6µM*	-9%
Oc1cc(-n2cccn2)c(O)cc1-n1cccn1	?	-20%	-12	-10%	?	13µM*
COC(=O)c1ccc(Nc2nc(-c3ccncc3)nc3ccccc23)cc1	15%	16%	-20	-5%	-1%	-4%
CC(=O)c1cccc(Nc2nc(-c3sc(C)nc3C)cs2)c1	.	-15%	10	.	16µM*	.
COc1ccc(/C=N/NC(=O)c2c(-c3ccccc3)noc2C)cc1	1%	2%	0	-3%	1%	-13%
Fc1cccc(CCN2C(=S)NC[C@@H]2Cc2ccccc2)c1	2.2µM*	2%	-14	-6%	-5%	7.1µM*
CC(NC(=S)Nc1ccc(OC(F)F)cc1OC(F)F)C(C)(C)C (stereo not given)	7.9µM*	-30%	-4	9%	1%	16µM*
Cc1ccccc1OCC(O)Cn1c(N2CCCCC2)nc2c1c(=O)[nH]c(=O)n2C (stereo not given)	25%	2%	-1	-7%	-6%	-2%
CCCCc1ncc(CN2CCC(n3nccc3NC(=O)c3ccccc3Cl)CC2)[nH]1	6%	-4%	25	-8%	10µM*	-2%
SMILES	RORg inh	BRCA1 expr act	Giardia kill	p53 reactivator	ELG1 DNA repair	VP16 counter
CCOC(=O)c1[nH]cnc1C(=O)Nc1ccc([N+](=O)[O-])cc1	0%	-6%	-17	1%	-2%	-12%
Fc1ccc(NC(=S)NCc2ccccc2)cc1	8.9µM*	7%	3	.	-5%	10µM*
COCCCNC(=S)N/N=C/c1cccc(OC)c1O	0.63µM*	-6%	-5	4%	?	1.6µM*
Cc1cccc(OCCOCCSc2ncccn2)c1	?	14%	0	?	25%	19%
CC(=O)c1ccc(NC(=O)C2(c3ccccc3)CC2(Cl)Cl)cc1 (stereo not given)	38%	10µM*	7	5%	?	-8%
O=C(NCc1cccc(Cl)c1)C1Cc2c(-c3ccccc3Oc3ccccc3)ccnc2O1 (stereo not given)	.	-26%	.	.	.	.
O=C(N/N=C/C=C\c1ccccc1[N+](=O)[O-])c1cccnc1	10µM*	-27%	16	8%	1%	?
Cc1oc2c(c1C(=O)O)C(=O)c1ccccc1C2=O	?	?	?	-3%	8.2µM*	?
C/C=C/Cn1c(N2CCCCCC2)nc2c1c(=O)[nH]c(=O)n2C	1%[10 µM]	-34%	24	-4%	0%	-5%
CC1CCN(C(=O)c2[nH]cnc2C(=O)NC2CCN(C(=O)OC(C)(C)C)CC2)CC1	.	-3%	-8	5%	4%	.
CN(C)CCNC(=O)c1cccc(-c2cnc3c(NC=O)cc(-c4ccc(S(C)(=O)=O)cc4)cn23)c1	.	5%	.	.	.	.
CC(Sc1nc(-c2ccc(F)cc2)cs1)C(=O)N1c2ccccc2CC1C (stereo not given)	?	-60%	25	7%	26µM*	-16%
O=C(c1cc(Sc2cccc(Cl)c2)nc2ccccc12)N1CCN(c2ccccn2)CC1	16%	-68%	9	-5%	21µM*	?
COc1ccc(CCC(=O)NCc2cn3ccc(C)cc3n2)cc1	-5%	-19%	3	0%	7%	1%
CC1(C)Cc2c(c(N3CCOCC3)nc3sc4c(NN)ncnc4c23)CS1	7.9µM*	-100%	15	?	?	7.1µM*
COc1ccc2nc(NC(=O)CSc3nnc(-c4ccoc4C)n3C)sc2c1	6%	5.6µM*	-10	?	?	-10%
CCCCN1CNC(=S)N(CCc2ccc(OCC)c(OCC)c2)C1	3.2µM*	0%	-11	1%	-27%	14µM*
